For 40 sequences, PBM binding z-score results are on record in the supplement of paper PMC6555819.

The first test has as its system FXR:RXRa (NR concentration 270 nM, RXRa partner concentration 90 nM). Briefly: PBM binding z-score (relative to random genomic background probes); higher = stronger binding; sequences stand for … in GC…GCGATTGACAGCGTAGAATGAAGG
In a few lines:
(§1)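 The probes on custom Agilent 4×180K protein-binding microarrays were double-stranded, with 34-nt variable regions bearing direct-repeat seeds, single-nucleotide variants, half-site ablations and random human genomic background sequences. Incubation lasted 1 h with ligand-free nuclear receptor dimers in PBS pH 7.4, 2% milk, 0.02% Triton X-100, 1 mM DTT, 0.2 mg/mL BSA and 0.4 mg/ml salmon testes DNA. Antibodies against each partner (one per run) detected bound dimers, and fluorescence scans were regression-normalized. Binding z-scores take the random background probes as reference.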
Regarding AATACATGGTCACTAGGCCAGAGTAGGTACGAAT, the PBM binding z-score is -0.31.

The sequence CCGACTTGGGCAGAAAGGTTACCATACCATCCGG had a PBM binding z-score of 0.0234.

The sequence ATCTCTAGGTAAAGTTCACTGAAAGATCGATAGA yielded a PBM binding z-score of 2.15.

CCTTACGGGTCACGAGGTTATGGCACGACGAGCG returned a PBM binding z-score of 6.57.

On to GGTACGAGGGCAAGTTGATAGCAGAGTTTGATGG, for which the PBM binding z-score came to 0.998.

ATCTCTAGGTAACCAAGGTCAGTGAATGCCGAAC returned a PBM binding z-score of 1.59.

Sequence GCATATAGGTAATACAAGGTGAGAGTCCGATTGT displayed a PBM binding z-score of 0.288.

Take CAAACTAGGTCACCGGAAGGTCAACGTCCGCATG: the PBM binding z-score is 6.21.

For AGAACGAGGGCAAGCTGAGTTGATAGCAGAGTAG, the PBM binding z-score was 0.521.

As to CCGACTGGGGCATAAAGTTACCATAAGCCAGCCC, the PBM binding z-score was -0.335.

For TCATATAGGTAAACGCTAGGTGAAAGTCCGATCT, the PBM binding z-score worked out at 1.11.

Consider ATACCAAGTTGATCGTGAGGTCGTTGATACTAAC, for which the PBM binding z-score is 1.48.

Turning to TTACCAAGGTGAGCAGAGGTCGTTGATCCAACTC, the PBM binding z-score is 1.14.

As to ATCTCTCGGTAACCAAGTTCAGTGAATGCCGAAC, the PBM binding z-score was 0.00199.

TCTAGTTGGTCACGGAGGTCAGACACGACGGGTA registered a PBM binding z-score of 2.17.

Sequence GCATATAGGTAATGCAAGGTGAAAGTCCGATTGT displayed a PBM binding z-score of 0.366.

In turn, TAGCCTAGGTCAGATGGGGCCAGTATACGCTATA came in with a PBM binding z-score of 2.75.

Regarding ATCTCTAGGTACAGTTCAGTGAAAGATCGATAGA, the PBM binding z-score turned out to be 0.629.

With CCTGCTAGGTCGTGGTCAGCTAATCTACAGTATG, the PBM binding z-score came to 0.204.

On to CCGACTGGGTCATAAGGTTACCATAAGCCAGCCC, for which the PBM binding z-score turned out to be 2.99.

The sequence GATACAGGGTCAGCTAGAGGCCAGTGTATGGAAA came in with a PBM binding z-score of 4.14.

For CAAACTAGCTCAAAGGTCAAAGTCGAGCCAACCA, the PBM binding z-score was found to be 5.95.

ATCTCTAGGTAACGAGTTCAGTGAAAGAGAGGAC had a PBM binding z-score of 0.481.

Turning to CCTACTTGGTCAGGAGGTCACACACCGGATATGA, the PBM binding z-score stood at 3.55.

In turn, GGAACGAGGGCATTCGAGTTGGTAGCATGGCGAT registered a PBM binding z-score of 0.825.

Sequence TCATATAGATAAAAGGTGAAAGTCGGTGTGGTAA returned a PBM binding z-score of 1.52.

TCATATAGGGAATACAGGTGAAAGTCGGCATCTA registered a PBM binding z-score of 1.31.

Take CTCGAAAGGTCGTTCTCAGGTGAGTATACCAAAC: the PBM binding z-score came to 5.6.

As to CGAACTACGTCAGAACAGGACAGTGAAGGATGAT, the PBM binding z-score is -0.457.

TCTTGTAGATCTACAGGAGGTTAAGAAAGATCGA: the PBM binding z-score is -0.0507.

CGTCCAAGGTCCTAGGAGGTCAGTGAAGACAGAT yielded a PBM binding z-score of 1.97.

ACTAGAAGGCCAAGTTTGGGTCACTCAAACAAAG gave a PBM binding z-score of 0.681.

Regarding CAAACTTGGTCACCGGAAGGTCAAAGTCCGCATG, the PBM binding z-score was found to be 3.58.

In the case of ATATGTAGGTTAATGGTCATTCAGGTTGGTTCGC, the PBM binding z-score was determined as 0.826.

AGAATGAGGTTATATGTAGATCAGGGAAGAAAGT came in with a PBM binding z-score of 2.11.

Sequence CCCTACGGGTCACTGACAGGTTATAGCATTTGGA had a PBM binding z-score of 5.12.

In the case of CCTACAGGGCCACGAAAGGTCATTGATTCAGTGA, the PBM binding z-score stood at 4.09.

Turning to ATGTCTAGGTAAAGTTCAGTGAAAGATCGATAGA, the PBM binding z-score is 1.21.

The sequence TCAAGCAGGCCAGAGGGTCACTCAAGAGGTACGG came in with a PBM binding z-score of 1.15.

Regarding TAGCCTAGGTCATTCAGGGGACAGTATAGAAAGC, the PBM binding z-score amounted to 4.83.

The subject of another test is LXRa:RXRa (NR concentration 270 nM, RXRa partner concentration 90 nM). Described as above. In a few lines:
as §1
AATACATGGTCACTAGGCCAGAGTAGGTACGAAT returned a PBM binding z-score of -0.00437.

The sequence CCGACTTGGGCAGAAAGGTTACCATACCATCCGG returned a PBM binding z-score of 0.228.

ATCTCTAGGTAAAGTTCACTGAAAGATCGATAGA returned a PBM binding z-score of 3.16.

With CCTTACGGGTCACGAGGTTATGGCACGACGAGCG, the PBM binding z-score was 4.39.

In turn, GGTACGAGGGCAAGTTGATAGCAGAGTTTGATGG registered a PBM binding z-score of 0.455.

ATCTCTAGGTAACCAAGGTCAGTGAATGCCGAAC returned a PBM binding z-score of 2.3.

In turn, GCATATAGGTAATACAAGGTGAGAGTCCGATTGT returned a PBM binding z-score of 0.937.

The sequence CAAACTAGGTCACCGGAAGGTCAACGTCCGCATG returned a PBM binding z-score of 6.05.

For the sequence AGAACGAGGGCAAGCTGAGTTGATAGCAGAGTAG, the PBM binding z-score came out at 0.295.

For CCGACTGGGGCATAAAGTTACCATAAGCCAGCCC, the PBM binding z-score was -0.54.

TCATATAGGTAAACGCTAGGTGAAAGTCCGATCT: the PBM binding z-score was 0.968.

Regarding ATACCAAGTTGATCGTGAGGTCGTTGATACTAAC, the PBM binding z-score came to 1.03.

For TTACCAAGGTGAGCAGAGGTCGTTGATCCAACTC, the PBM binding z-score came out at 1.86.

ATCTCTCGGTAACCAAGTTCAGTGAATGCCGAAC gave a PBM binding z-score of 0.567.

The sequence TCTAGTTGGTCACGGAGGTCAGACACGACGGGTA registered a PBM binding z-score of 2.33.

As to GCATATAGGTAATGCAAGGTGAAAGTCCGATTGT, the PBM binding z-score worked out at 1.83.

The sequence TAGCCTAGGTCAGATGGGGCCAGTATACGCTATA had a PBM binding z-score of 1.56.

With ATCTCTAGGTACAGTTCAGTGAAAGATCGATAGA, the PBM binding z-score was found to be 0.639.

CCTGCTAGGTCGTGGTCAGCTAATCTACAGTATG came in with a PBM binding z-score of 0.138.

Consider CCGACTGGGTCATAAGGTTACCATAAGCCAGCCC, for which the PBM binding z-score stood at 3.47.

GATACAGGGTCAGCTAGAGGCCAGTGTATGGAAA: the PBM binding z-score worked out at 2.46.

CAAACTAGCTCAAAGGTCAAAGTCGAGCCAACCA had a PBM binding z-score of 5.85.

On to ATCTCTAGGTAACGAGTTCAGTGAAAGAGAGGAC, for which the PBM binding z-score is 0.764.

Regarding CCTACTTGGTCAGGAGGTCACACACCGGATATGA, the PBM binding z-score amounted to 3.69.

In turn, GGAACGAGGGCATTCGAGTTGGTAGCATGGCGAT yielded a PBM binding z-score of 0.72.

With TCATATAGATAAAAGGTGAAAGTCGGTGTGGTAA, the PBM binding z-score stood at 1.57.

As to TCATATAGGGAATACAGGTGAAAGTCGGCATCTA, the PBM binding z-score amounted to 1.1.

Sequence CTCGAAAGGTCGTTCTCAGGTGAGTATACCAAAC displayed a PBM binding z-score of 4.19.

CGAACTACGTCAGAACAGGACAGTGAAGGATGAT registered a PBM binding z-score of -0.582.

Turning to TCTTGTAGATCTACAGGAGGTTAAGAAAGATCGA, the PBM binding z-score stood at 1.18.

On to CGTCCAAGGTCCTAGGAGGTCAGTGAAGACAGAT, for which the PBM binding z-score amounted to 1.66.

ACTAGAAGGCCAAGTTTGGGTCACTCAAACAAAG registered a PBM binding z-score of 0.517.

As to CAAACTTGGTCACCGGAAGGTCAAAGTCCGCATG, the PBM binding z-score stood at 3.72.

In turn, ATATGTAGGTTAATGGTCATTCAGGTTGGTTCGC gave a PBM binding z-score of 1.09.

Take AGAATGAGGTTATATGTAGATCAGGGAAGAAAGT: the PBM binding z-score is 1.96.

In turn, CCCTACGGGTCACTGACAGGTTATAGCATTTGGA displayed a PBM binding z-score of 4.24.

Sequence CCTACAGGGCCACGAAAGGTCATTGATTCAGTGA came in with a PBM binding z-score of 5.83.

For ATGTCTAGGTAAAGTTCAGTGAAAGATCGATAGA, the PBM binding z-score stood at 1.74.

On to TCAAGCAGGCCAGAGGGTCACTCAAGAGGTACGG, for which the PBM binding z-score was determined as 0.997.

TAGCCTAGGTCATTCAGGGGACAGTATAGAAAGC registered a PBM binding z-score of 4.05.
